Screening data: PubChem BioAssay, National Center for Advancing Translational Sciences (NCATS)
D1 agonist: Allosteric Agonists of the Human D1 Dopamine Receptor: qHTS. D(1A) dopamine receptor (Homo sapiens), P21728. HEK293 T-REx D1 cells, calcium flux, agonist mode. activation, % at 2 µM. actives 1% (n = 360,000); note: 0% is about no effect
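Inducible HEK293 T-REx D1 cells, force-coupled to calcium signalling, were plated at 4000 cells/well with tetracycline and held overnight at 30 C. After no-wash calcium dye loading, compound-evoked calcium rise over 180 s flagged agonists.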
TRHR enhancer: qHTS for Small Molecule Agonists and Allosteric Enhancers of Human TRH Receptor: Primary Screen for Enhancers; TRHR cells, fluo-8 calcium fluorescence, EC20 TRH enhancement; enhancement, % at 2 µM; actives 0.66% (n = 360,000); in the data active = enhancement above about 30%; note: 0% is about no effect
Target sequence (P34981 whole entry, looked up): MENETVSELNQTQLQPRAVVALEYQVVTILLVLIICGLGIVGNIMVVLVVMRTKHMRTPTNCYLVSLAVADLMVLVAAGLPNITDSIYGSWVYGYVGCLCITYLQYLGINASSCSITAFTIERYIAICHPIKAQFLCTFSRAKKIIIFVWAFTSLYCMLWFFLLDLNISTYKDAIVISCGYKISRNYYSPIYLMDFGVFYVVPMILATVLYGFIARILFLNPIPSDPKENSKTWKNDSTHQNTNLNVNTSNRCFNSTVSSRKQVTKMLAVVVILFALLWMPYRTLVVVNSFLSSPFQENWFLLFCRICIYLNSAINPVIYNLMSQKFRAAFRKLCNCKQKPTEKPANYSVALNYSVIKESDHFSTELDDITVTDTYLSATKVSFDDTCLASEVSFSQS
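Enhancer read-out: after compound pinning and an initial kinetic agonist-mode read, an EC20 of TRH (10 nM final) was injected and fluo-8 calcium signal (Ex 480/Em 530) followed at 1 s/cycle for 100 cycles in TRHR-expressing cells.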
TRHR ag: qHTS for Small Molecule Agonists and Allosteric Enhancers of Human TRH Receptor: Primary Screen for Agonists. AID 493084, 2011. actives 0.18% (n = 360,000). activation, % at 2 µM. Thyrotropin-releasing hormone receptor (Homo sapiens), P34981. TRHR cells, calcium flux fluo-8, FDSS agonist mode; note: 0% is about no effect
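In this calcium-flux screen, cells bearing human TRHR are dye-loaded with fluo-8, baselined for 10 cycles, then exposed to library compounds; positive kinetic calcium responses during the agonist phase mark hits, with TRH as control.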
D1 antag: Antagonist of Human D 1 Dopamine Receptor: qHTS; D(1A) dopamine receptor (Homo sapiens), P21728; HEK293 TREx D1 cells, calcium flux, dopamine EC80; stronger effect = lower value; activity change, negative = inhibition, % at 10 µM; actives 3.2% (n = 360,000); AID 504652, 2011; in the data active = activity change below about -30%; note: % is set by controls: 0 for no effect and ±100 for the full control effect
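Using tetracycline-induced force-coupled D1 Hek293 cells and a calcium dye, signals were followed for 180 s after compound, then for 180 s after EC80 dopamine, to detect inhibitors.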
D1 potentiator: Potentiators of Human D1 Dopamine Receptor: qHTS | HEK293 TREx D1 cells, calcium flux, dopamine EC20 potentiation | D(1A) dopamine receptor (Homo sapiens), P21728 | potentiation, % at 10 µM | AID 504651, 2011 | actives 0.036% (n = 360,000); in the data active = potentiation above about 30%; note: 0% is about no effect
Active calls of the source: *; / = not tested or not shown; ! = not active in a repeat. Hits are enriched below; roughly 4.6% of the tested compounds scored in any of these assays. Cut-off read from the data, not from the text of the source, unless noted: active = activation above about 30%; inactive = the rest.

SMILES | D1 agonist | TRHR enhancer | TRHR ag | D1 antag | D1 potentiator
CNS(=O)(=O)c1cccc(C(=O)OCC(=O)c2cc(C)n(-c3ccc4c(c3)OCO4)c2C)c1 | 3 | -16 | 0 | -39* | -11
O=C(O)c1ccc(N2C(=O)c3[nH]nc(-c4ccccc4)c3C2c2cccc(F)c2)cc1 (centres undefined) | 0 | 17 | 1 | 8 | 4
COc1ccc(Cn2c(=O)c3oc4ccccc4c3n(CC(=O)Nc3c(C)cccc3C)c2=O)cc1 | 1 | 5 | 0 | -1 | -3
O=[S+]([O-])(c1ccc2c(c1)OCCO2)N1CCN([S+](=O)([O-])c2c(O)cc(F)cc2F)CC1 | -1 | -6 | 2 | -48* | -10
COc1ccc(N(C(=O)COc2ccc(Br)cc2)S(=O)(=O)c2ccc(C)cc2)cc1 | 2 | 4 | 1 | -7 | -1
CCOC(=O)c1cccc(NC(=O)CCc2c(C)nn(-c3ccc(N4CCCC4)nn3)c2C)c1 | 1 | -8 | -1 | -21 | -7
COc1ccc(C2C(C(=O)c3cccs3)=C(O)C(=O)N2c2nncs2)cc1 (centres undefined) | 67* | 3 | 36* | -21 | -3
CC1CC(C)CN(C(=O)C2CCN(S(=O)(=O)c3ccc4c(c3)CC(C)N4C(=O)C3CC3)CC2)C1 (centres undefined) | -1 | -17 | -2 | -45* | -11
CSc1nc(N)nc(SCCS(=O)(=O)c2ccc(Cl)cc2)c1C#N | 3 | -2 | 1 | -31* | -9
CCOC(=O)c1ccc(NC(=O)CCc2nc3cccnc3n2Cc2cccs2)cc1 | 0 | 2 | 0 | -6 | 0
Cc1ccc(NC(=O)c2ccc(OC(=O)c3ccco3)cc2)cc1 | 1 | -12 | 1 | -2 | -3
CCC(CC)C(=O)Nc1ccccc1C(=O)OCc1cc(=O)n2nc(C3CCCCC3)sc2n1 | -2 | -3 | -1 | -4 | 1
COc1ccc(NC(=O)CO/N=C2/CCCc3nonc32)c(OC)c1 | 6 | 1 | -1 | -32* | -2
CCc1ccccc1N1CC(c2nc3ccccc3n2CCCCOc2ccccc2OC)CC1=O (centres undefined) | 60* | -18 | 4 | -7 | 0
O=C(c1cccc(NS(=O)(=O)c2ccc(F)cc2)c1)N1CCN(c2ccccc2)CC1 | 4 | -2 | -1 | -42* | 2
COc1cc(/C=C2\SC(=S)N(NS(=O)(=O)c3ccccc3)C2=O)ccc1O | 44* | -7 | 14 | -3 | 0
CC(=O)n1nc(-c2ccccc2)nc1NCc1ccc(N(C)C)cc1 | 1 | 39* | 0 | 1 | 0
CCOc1ccccc1CNC(=O)CCCn1nc(C)c2sc3ccccc3c2c1=O | 1 | 0 | 0 | 0 | -2
Cc1cccc(C)c1NC(=O)CSc1nc2ccccc2c2nc(CCc3c(C)n[nH]c3C)nn12 | 2 | 1 | 0 | -46* | 0
CCC12CN3CC(C)(CN(C1)C3c1c[nH]c3ccc(OC)cc13)C2=O (centres undefined) | 0 | -1 | 4 | 1 | 1
COc1ccc(/C=C/C(=O)OCC(=O)Nc2cccc(C(C)=O)c2)cc1 | 5 | 37* | 0 | 2 | 11
Cc1ccc(Cl)cc1N1CCN(S(=O)(=O)c2ccc3oc(=O)c4ncn(C)c4c3c2)CC1 | 0 | -3 | 1 | 8 | -3
Cc1cc(=O)n2[nH]c(SCc3ccccc3)nc2n1 | 0 | -10 | 0 | 4 | -1
Cc1ccc(C)c(-n2c(N)c(C#N)c3nc4ccccc4nc32)c1 | 5 | 29 | -1 | -28 | -1
COc1ccc(OC)c(NC(=O)CN(C)S(=O)(=O)c2ccc3[nH]c4c(c3c2)CCCC4)c1 | 0 | -5 | -1 | -7 | -1
SMILES | D1 agonist | TRHR enhancer | TRHR ag | D1 antag | D1 potentiator
Cc1ccc(S(=O)(=O)N2CCC(c3ccncc3)CC2)c(C)c1 | 15 | -2 | 0 | -34* | -2
O=C(c1ccc2c(Cl)c3c(nc2c1)CCCC3)N1CCN(c2cccc(Cl)c2)CC1 | 7 | 33* | 0 | -9 | 6
CC(=O)Nc1ccc(NC(=O)CN(C)S(=O)(=O)c2ccc3nc(C)sc3c2)cc1 | 3 | -2 | 0 | -1 | -1
Cc1ccc(NC(=O)Cc2ccc3c(c2)CCCC3)cc1C | 3 | 1 | 0 | -31* | 0
CCCCCCCC[n+]1cccc(C(=O)N(CC)CC)c1 | 1 | 2 | -1 | 10 | 2
Cc1cc(Cl)ccc1NC(=O)CSc1nc2c(c(=O)[nH]1)CCC2 | 0 | 15 | 0 | 3 | -2
COc1cc2c(cc1O)C(Cc1ccc(O)cc1)NCC2 (centres undefined) | -1 | 1 | 0 | -76* | -12
Cc1ccc(CNC(=O)Cn2cc3c(n2)-c2c(oc(C(=O)N4CCOCC4)c2C)CC3)cc1 | 0 | 2 | 0 | -1 | -4
COc1cc(NC(=O)C2=CC(c3ccc(F)cc3)=NS(=O)(=O)N2C)cc(OC)c1OC | 7 | -3 | 0 | -4 | -4
CCC(C(=O)Nc1cc(F)ccc1F)n1nc(-c2cc(C)ccc2C)ccc1=O (centres undefined) | 0 | -13 | 1 | 3 | 2
CCNC(=S)N1CCN(S(=O)(=O)/C=C/c2ccccc2)CC1 | 0 | 40* | -1 | 5 | -1
Fc1ccc(-c2cc(C(F)(F)C(F)F)[nH]n2)cc1 | 64* | 5 | 17 | -48* | -15
NS(=O)(=O)Nc1c(Br)cc(Br)c2cccnc12 | 7 | -6 | -1 | 3 | 2
CCN(CC(=O)Nc1ccc(NC(C)=O)cc1)C(=O)CCCOc1ccc(C(C)(C)C)cc1 | 32* | 5 | 1 | 0 | 7
CCc1nnc(NC(=O)CN2CCC(O)(c3ccccc3OC)CC2)s1 | 3 | 15 | 0 | 7 | -1
CCN(CCn1cccn1)C(=O)c1cc(COc2ccc(F)c(F)c2)on1 | 12 | -2 | 0 | -32* | -4
Cn1c(-c2c(N)n(CCCc3ccccc3)c3nc4ccccc4nc23)nc2ccccc21 | 52* | 0 | -1 | 3 | -5
CCn1c(SCC(=O)Nc2ccc(F)cc2)nnc1C1CC1 | 1 | 41* | -1 | -6 | -5
Cn1c(=O)c(Oc2ccc(Cl)cc2)c(O)c2ccccc21 | 2 | 9 | 0 | 5 | 3
CN(c1ccccc1)S(=O)(=O)c1ccc(NC(=O)c2nc(S(C)(=O)=O)ncc2Cl)cc1 | 2 | 17 | 2 | -47* | -10
CCCCNC(=O)CNC(=S)N(Cc1ccccc1F)C1CCCCC1 | 0 | -1 | -1 | -37* | -3
